Results reported in PubChem BioAssay (Tox21).
Results filed as inconclusive are left out. Activity calls are given as the source filed them. Calls come from the whole dose curve; as a rule, active = well fitted curve in the direction sought with a large enough effect in the repeat runs; inconclusive = weak or mixed curves; inactive = no such curve, though single readings can be large; an effect the other way counts as inactive or inconclusive.

Test: Caspase-3/7 induction in CHO-K1 cells by small molecules, qHTS cell viability counter screen (AID 1346979); note: nearly all actives have a fitted effect of over 35% in size
Conditions: CellTiter-Fluor fluorescence, 17 h; series mostly up to 92.4 µM; activity change, negative = cytotoxicity: at the top concentration
Method in brief: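 Cytotoxicity counter screen run in parallel with the caspase-3/7 assay: CHO-K1 cells, 16hr compound treatment at 37C, then CellTiter-Fluor for 1hr before fluorescence reading.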
% is set by controls: 0 for no effect and ±100 for the full control effect.

Structure (SMILES)	activity change, negative = cytotoxicity
Oc1cc(O)c2c(c1)O[C@H](c1ccc(O)c(O)c1)[C@H](O)C2	-2.14% [at 42.5 µM] (inactive)
CC(=O)O[C@H](CC(=O)[O-])C[N+](C)(C)C	4.18% (inactive)
CCOC(=O)[C@H](CCc1ccccc1)N[C@@H](C)C(=O)N1CCC[C@H]1C(=O)O	3.04% [at 42.5 µM] (inactive)
C[C@H](O)C(=O)Nc1c(I)c(C(=O)NC(CO)CO)c(I)c(C(=O)NC(CO)CO)c1I	1.97% [at 42.5 µM] (inactive)
NC(N)=NS(=O)(=O)c1ccc(N)cc1	5.09% [at 42.5 µM] (inactive)
CO	6.6% (inactive)
CCCC=O	2.07% (inactive)
COc1cc(C)cc(O)c1	2.77% (inactive)
COc1ccc(NC(C)=O)cc1	-7.64% (inactive)
Nc1ccn(C2CO[C@H](CO)O2)c(=O)n1 (some centres undefined)	10.5% [at 42.5 µM] (inactive)
COC(=O)c1ccc(C(=O)OC)c(C(=O)OC)c1	1.07% (inactive)
NC(=O)CCCCC1CCSS1 (centres undefined)	5.9% [at 42.5 µM] (inactive)
Nc1nc(F)nc2c1ncn2[C@@H]1O[C@H](CO)[C@@H](O)[C@@H]1O	-7.71% [at 42.5 µM] (inactive)
CCCCCOC(=O)Nc1nc(=O)n([C@@H]2O[C@H](C)[C@@H](O)[C@H]2O)cc1F	2.48% [at 42.5 µM] (inactive)
Nc1[nH]c(=O)ncc1F	4.87% [at 42.5 µM] (inactive)
O=C1C(CCS(=O)c2ccccc2)C(=O)N(c2ccccc2)N1c1ccccc1 (centres undefined)	0.636% [at 42.5 µM] (inactive)
NCCN1CCNC1=O	10.7% (inactive)
CCN1CCCC(OC(=O)C(c2ccccc2)c2ccccc2)C1 (centres undefined)	2.09% [at 42.5 µM] (inactive)
CCCC(C)CO (centres undefined)	0.217% (inactive)
CCCCCCCCC=O	5.1% (inactive)
CC1=CC(C)C(C=O)C(C)C1 (centres undefined)	7.77% (inactive)
NC(CS)C(=O)O (centres undefined)	15.9% [at 42.5 µM] (inactive)
CC(C)N1C(=O)c2ccccc2C1=O	-1.71% (inactive)
C1=C\CC/C=C\CC/C=C\CC/1	8.11% (inactive)
CCCCc1ccc2cccc(S(=O)(=O)O)c2c1	11% (inactive)

Test: Caspase-3/7 induction in CHO-K1 cells by small molecules, qHTS assay (AID 1346980); note: nearly all actives have a fitted effect of over 15% in size
Conditions: CHO-K1 caspase-3/7 induction, Caspase-Glo luminescence, 17 h; series mostly up to 92.4 µM; caspase-3/7 activation: at the top concentration
Method in brief: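 Wild-type cells were seeded at 1,500 per well and settled 5 hr at 37 C, 5% CO2, then exposed to DMSO-dissolved compounds for 17 hr. Caspase-Glo 3/7 reagent was added, and luminescence was read after 30min at room temperature.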

Structure (SMILES)	caspase-3/7 activation
Oc1cc(O)c2c(c1)O[C@H](c1ccc(O)c(O)c1)[C@H](O)C2	-0.514% [at 42.5 µM] (inactive)
CCCCCC[C@@H](CCC)C(=O)O	-1.3% [at 42.5 µM] (inactive)
C[C@H](O)C(=O)Nc1c(I)c(C(=O)NC(CO)CO)c(I)c(C(=O)NC(CO)CO)c1I	-0.616% [at 42.5 µM] (inactive)
[O-][N+](=Nc1ccccc1)c1ccccc1	0.417% (inactive)
NC(N)=NS(=O)(=O)c1ccc(N)cc1	0.735% [at 42.5 µM] (inactive)
CN(C)C(=O)C(CCN1CCC(O)(c2ccc(Cl)cc2)CC1)(c1ccccc1)c1ccccc1	1.42% [at 42.5 µM] (inactive)
CCCC=O	0.536% (inactive)
COc1nc(C)nc(N)n1	0.884% (inactive)
COc1cc(C)cc(O)c1	-0.142% (inactive)
COc1ccc(NC(C)=O)cc1	-0.611% (inactive)
Nc1ccn(C2CO[C@H](CO)O2)c(=O)n1 (some centres undefined)	1.06% [at 42.5 µM] (inactive)
O=C(O)CCNC(=O)c1ccc(N=Nc2ccc(O)c(C(=O)O)c2)cc1	-0.228% [at 42.5 µM] (inactive)
COC(=O)c1ccc(C(=O)OC)c(C(=O)OC)c1	0.34% (inactive)
CCCC(=O)O[C@]1(C(=O)CCl)[C@@H](C)C[C@H]2[C@@H]3CCC4=CC(=O)C=C[C@]4(C)[C@@]3(F)C(=O)C[C@@]21C	1.17% [at 42.5 µM] (inactive)
Nc1nc(F)nc2c1ncn2[C@@H]1O[C@H](CO)[C@@H](O)[C@@H]1O	0.0013% [at 42.5 µM] (inactive)
O=C(O)Cc1cc(I)c(Oc2cc(I)c(O)c(I)c2)c(I)c1	7.15% [at 42.5 µM] (inactive)

Structure (SMILES)	caspase-3/7 activation
CCN1CCCC1CNC(=O)c1cc(S(N)(=O)=O)ccc1OC (centres undefined)	-0.471% (inactive)
O=C(O)c1ccccc1-c1ccc(C(F)(F)F)cc1	0.453% [at 42.5 µM] (inactive)
CCCCCOC(=O)Nc1nc(=O)n([C@@H]2O[C@H](C)[C@@H](O)[C@H]2O)cc1F	0.556% [at 42.5 µM] (inactive)
Cc1c(C)n(CCN(C)C)c2ccc(C(=O)OCCN(C)C)cc12	-0.423% [at 42.5 µM] (inactive)
Nc1[nH]c(=O)ncc1F	-0.256% [at 42.5 µM] (inactive)
CC(CCO)CCCC(C)(C)O (centres undefined)	-1.62% (inactive)
NCCN1CCNC1=O	-0.741% (inactive)
CCN1CCCC(OC(=O)C(c2ccccc2)c2ccccc2)C1 (centres undefined)	0.337% [at 42.5 µM] (inactive)
CCCC(C)CO (centres undefined)	-0.311% (inactive)
CCCCCCCCC=O	-2.06% (inactive)
CC1=CC(C)C(C=O)C(C)C1 (centres undefined)	-0.413% (inactive)
NC(CS)C(=O)O (centres undefined)	-0.857% [at 42.5 µM] (inactive)
CC(C)N1C(=O)c2ccccc2C1=O	1.76% (inactive)
C1=C\CC/C=C\CC/C=C\CC/1	-0.0555% (inactive)
CCCCc1ccc2cccc(S(=O)(=O)O)c2c1	-0.889% (inactive)

Test: Caspase-3/7 induction in HepG2 cells by small molecules, qHTS cell viability counter screen (AID 1346981); note: nearly all actives have a fitted effect of over 30% in size
Conditions: CellTiter-Fluor fluorescence, 17 h; series mostly up to 92.4 µM; activity change, negative = cytotoxicity: at the top concentration
Method in brief: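 Wild-type HepG2 cells (2,000/well) were allowed to settle for 5 hr at 37 C, 5% CO2, then dosed with compounds in DMSO by pin transfer. After 16 hr at 37 C, CellTiter-Fluor was added and fluorescence read 1 hr later.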

Structure (SMILES)	activity change, negative = cytotoxicity
Oc1cc(O)c2c(c1)O[C@H](c1ccc(O)c(O)c1)[C@H](O)C2	5.49% [at 42.5 µM] (inactive)
CCCCCC[C@@H](CCC)C(=O)O	9.06% [at 42.5 µM] (inactive)
CC(=O)O[C@H](CC(=O)[O-])C[N+](C)(C)C	-1.98% (inactive)
CCOC(=O)[C@H](CCc1ccccc1)N[C@@H](C)C(=O)N1CCC[C@H]1C(=O)O	1.67% [at 42.5 µM] (inactive)
C[C@H](O)C(=O)Nc1c(I)c(C(=O)NC(CO)CO)c(I)c(C(=O)NC(CO)CO)c1I	3.79% [at 42.5 µM] (inactive)
[O-][N+](=Nc1ccccc1)c1ccccc1	-2.98% (inactive)
NC(N)=NS(=O)(=O)c1ccc(N)cc1	2.24% [at 42.5 µM] (inactive)
CO	3.9% (inactive)
CCCC=O	11.1% (inactive)
COc1nc(C)nc(N)n1	0.842% (inactive)
COc1cc(C)cc(O)c1	-2.63% (inactive)
COc1ccc(NC(C)=O)cc1	1.32% (inactive)
Nc1ccn(C2CO[C@H](CO)O2)c(=O)n1 (some centres undefined)	0.862% [at 42.5 µM] (inactive)
COC(=O)c1ccc(C(=O)OC)c(C(=O)OC)c1	-0.988% (inactive)
CCCC(=O)O[C@]1(C(=O)CCl)[C@@H](C)C[C@H]2[C@@H]3CCC4=CC(=O)C=C[C@]4(C)[C@@]3(F)C(=O)C[C@@]21C	0.652% [at 42.5 µM] (inactive)
Nc1nc(F)nc2c1ncn2[C@@H]1O[C@H](CO)[C@@H](O)[C@@H]1O	-1.95% [at 42.5 µM] (inactive)
CCN1CCCC1CNC(=O)c1cc(S(N)(=O)=O)ccc1OC (centres undefined)	-7.48% (inactive)

Structure (SMILES)	activity change, negative = cytotoxicity
O=C(O)c1ccccc1-c1ccc(C(F)(F)F)cc1	4.43% [at 42.5 µM] (inactive)
CCn1c(=O)c2c(nc(/C=C/c3ccc(OC)c(OC)c3)n2C)n(CC)c1=O	-8.88% [at 42.5 µM] (inactive)
CCCCCOC(=O)Nc1nc(=O)n([C@@H]2O[C@H](C)[C@@H](O)[C@H]2O)cc1F	-3.41% [at 42.5 µM] (inactive)
Cc1c(C)n(CCN(C)C)c2ccc(C(=O)OCCN(C)C)cc12	-15.3% [at 42.5 µM] (inactive)
Nc1[nH]c(=O)ncc1F	5.34% [at 42.5 µM] (inactive)
CC(CCO)CCCC(C)(C)O (centres undefined)	9.31% (inactive)
O=C1C(CCS(=O)c2ccccc2)C(=O)N(c2ccccc2)N1c1ccccc1 (centres undefined)	8.28% [at 42.5 µM] (inactive)
NCCN1CCNC1=O	5.56% (inactive)
CCN1CCCC(OC(=O)C(c2ccccc2)c2ccccc2)C1 (centres undefined)	-1.96% [at 42.5 µM] (inactive)
CCCC(C)CO (centres undefined)	-0.577% (inactive)
CCCCCCCCC=O	4.97% (inactive)
CC1=CC(C)C(C=O)C(C)C1 (centres undefined)	5.74% (inactive)
NC(CS)C(=O)O (centres undefined)	8.93% [at 42.5 µM] (inactive)
CC(C)N1C(=O)c2ccccc2C1=O	-0.0908% (inactive)
C1=C\CC/C=C\CC/C=C\CC/1	2.92% (inactive)
CCCCc1ccc2cccc(S(=O)(=O)O)c2c1	6.65% (inactive)
